Records with an inconclusive call do not appear. Active and inactive are the calls of the source. The calls were made as follows, unless noted: active = hit-call score of the fitted dose curve at least 0.9, where 1 is the maximum; inactive = score below 0.9.
What was measured:
[1] = ACEA_ER_80hr: ACEA Biosciences xCELLigence Real-Time Cell Analysis on Estrogen Receptor Agonism for Proliferation (AID 2282667; active = hit-call score of the fitted dose curve at least 0.9, where 1 is the maximum); details: T47D proliferation, impedance (xCELLigence), 80 h
Summary of the method: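 Cell-growth kinetics were measured by impedance in T47D cells treated continuously with compound (top 100 uM final, 1:4 steps, 8 points). Activity at 80 h was scored as signal gain over the DMSO baseline.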

[2] = ATG_CRE_CIS: Attagene CIS-FACTORIAL HepG2 Assay for human cAMP Responsive Element (CRE) binding protein 3 (AID 2282926); details: HepG2 CRE cis-reporter, Attagene multiplexed mRNA; actives raise or lower the signal
Summary of the method: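 Cells carrying cis-regulated reporter constructs respond through their own endogenous factors. After 24 h treatment, RNA is reverse-transcribed, amplified, labelled and sized by capillary electrophoresis; up- and down-regulation are both scored against vehicle.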

[3] = target: CCAAT/enhancer-binding protein beta (Homo sapiens) (UniProt P17676); assay: ATG_C_EBP_CIS: Attagene CIS-FACTORIAL HepG2 Assay for human CCAAT/Enhancer Binding Protein (C/EBP) beta (AID 2282927); details: HepG2 Attagene cis-factorial transcription factor reporter; actives raise or lower the signal
CCAAT/enhancer-binding protein beta (Homo sapiens), sequence (P17676 whole entry, looked up): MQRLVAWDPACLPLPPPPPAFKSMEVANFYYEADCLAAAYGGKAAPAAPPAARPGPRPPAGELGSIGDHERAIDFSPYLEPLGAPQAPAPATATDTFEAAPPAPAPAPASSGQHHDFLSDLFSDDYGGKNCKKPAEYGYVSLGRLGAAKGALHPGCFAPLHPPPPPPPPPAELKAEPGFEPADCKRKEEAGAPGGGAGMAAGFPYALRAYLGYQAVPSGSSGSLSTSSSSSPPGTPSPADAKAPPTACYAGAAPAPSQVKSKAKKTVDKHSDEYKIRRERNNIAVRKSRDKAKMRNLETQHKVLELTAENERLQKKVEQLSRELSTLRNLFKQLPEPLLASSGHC
Summary of the method: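 Transiently transfected HepG2 (MRTU library, endogenous TF-driven promoters); 24 h dosing; total RNA → oligo(dT) RT → PCR → 6-FAM primer extension → HpaI digest → CE; fit bidirectionally vs DMSO.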

[4] = ATG_CMV_CIS: Attagene CIS-FACTORIAL HepG2 Assay for human CMV (Internal Marker) (AID 2282928); details: HepG2 CMV promoter reporter, transcription factor profiling; actives raise or lower the signal;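 also: endpoint acts as a background internal control marker rather than a target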
Summary of the method: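 Bidirectional fits against DMSO are applied to reporter mRNA, read by RT-PCR with capillary electrophoresis, from HepG2 cells exposed 24 h. The endpoint serves as an internal CMV background marker within the cis-factorial reporter panel.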

[5] = ATG_DR4_LXR_CIS: Attagene CIS-FACTORIAL HepG2 Assay for human Liver X Receptor (LXR), DR4 submotif (AID 2282929); details: HepG2 Attagene DR4 cis-reporter, mRNA transcription; actives raise or lower the signal
Summary of the method: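 Endogenous factor activity at a DR4 cis-element is read as reporter mRNA in transiently transfected HepG2 cells. Exposure lasts 24 h; transcripts are amplified, fluorescently labelled and sized by capillary electrophoresis, with DMSO as baseline.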

[6] = target: Aryl hydrocarbon receptor (Homo sapiens) (UniProt P35869); assay: ATG_Ahr_CIS: Attagene CIS-FACTORIAL HepG2 Assay for human Aryl Hydrocarbon Receptor (Ahr) (AID 2282930); details: HepG2 AhR cis-factorial reporter transcription; actives raise or lower the signal
Aryl hydrocarbon receptor (Homo sapiens), sequence (P35869 whole entry, looked up): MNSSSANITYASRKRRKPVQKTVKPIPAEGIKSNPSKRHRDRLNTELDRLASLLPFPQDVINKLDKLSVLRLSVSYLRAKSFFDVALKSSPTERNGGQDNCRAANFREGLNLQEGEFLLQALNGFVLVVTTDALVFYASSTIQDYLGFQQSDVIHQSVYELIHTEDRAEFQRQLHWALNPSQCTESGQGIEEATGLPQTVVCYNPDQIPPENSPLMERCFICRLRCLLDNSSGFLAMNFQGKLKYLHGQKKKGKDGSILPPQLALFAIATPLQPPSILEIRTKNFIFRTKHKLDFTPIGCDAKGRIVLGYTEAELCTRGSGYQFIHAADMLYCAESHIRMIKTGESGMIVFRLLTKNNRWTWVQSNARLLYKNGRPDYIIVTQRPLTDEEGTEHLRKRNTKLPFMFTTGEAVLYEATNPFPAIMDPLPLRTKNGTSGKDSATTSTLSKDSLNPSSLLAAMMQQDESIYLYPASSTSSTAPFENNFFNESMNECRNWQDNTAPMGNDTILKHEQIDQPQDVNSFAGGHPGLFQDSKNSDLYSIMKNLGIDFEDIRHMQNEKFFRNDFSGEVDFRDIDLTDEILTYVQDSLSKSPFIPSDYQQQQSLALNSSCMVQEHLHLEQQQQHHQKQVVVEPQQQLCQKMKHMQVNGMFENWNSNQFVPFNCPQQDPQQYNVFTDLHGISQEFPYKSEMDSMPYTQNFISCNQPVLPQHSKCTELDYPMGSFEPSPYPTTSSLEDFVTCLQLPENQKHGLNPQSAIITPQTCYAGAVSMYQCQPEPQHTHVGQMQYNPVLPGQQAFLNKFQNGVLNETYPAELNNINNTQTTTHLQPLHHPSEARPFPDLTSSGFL
Summary of the method: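 Read-out: reporter mRNA quantified by RT-PCR with fluorescent primer extension and capillary electrophoresis. Human HepG2 liver cells carried transfected cis-promoter reporter units and were exposed to chemical for 24 h; gain or loss fitted relative to DMSO.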

[7] = ATG_AP_1_CIS: Attagene CIS-FACTORIAL HepG2 Assay for human Activator Protein 1 (AP-1) (AID 2282931); details: HepG2 Attagene cis-factorial AP-1 reporter mRNA; actives raise or lower the signal
Summary of the method: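 Fluorescence of labelled PCR fragments separated by capillary electrophoresis gives reporter mRNA levels. HepG2 with transfected cis-regulated reporter units, 24 h exposure; DMSO serves as baseline for bidirectional curve fits.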

[8] = ATG_AP_2_CIS: Attagene CIS-FACTORIAL HepG2 Assay for human Activator Protein 2 (AP-2) (AID 2282932); details: HepG2 AP-2 cis-reporter, Attagene transcription factor profiling; actives raise or lower the signal
Summary of the method: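 Read-out: fluorescent reporter mRNA via RT-PCR and capillary electrophoresis, 24 h post-dose in transiently transfected HepG2. Endogenous factors drive cis-promoter reporters; gain or loss of signal fitted bidirectionally against DMSO.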

[9] = ATG_BRE_CIS: Attagene CIS-FACTORIAL HepG2 Assay for human Bone Morphogenetic Protein (BMP) Response Element (BRE) (AID 2282933); details: HepG2 BMP response element reporter, Attagene transcription factor profiling; actives raise or lower the signal
Summary of the method: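 Fluorescence-labelled reporter cDNA fragments, separated by capillary electrophoresis, gave the signal for this component of a 52-readout multiplex. HepG2 cells were transfected, exposed to chemicals for 24 h, and compared with DMSO using bidirectional fitting.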

[10] = target: Retinoic acid receptor alpha (Homo sapiens) (UniProt P10276); assay: ATG_DR5_RAR_CIS: Attagene CIS-FACTORIAL HepG2 Assay for human Retinoic Acid Receptor Alpha (RARE), DR5 submotif (AID 2282934); details: HepG2 Attagene cis-factorial RARE DR5 reporter, mRNA; actives raise or lower the signal
Retinoic acid receptor alpha (Homo sapiens), sequence (P10276 whole entry, looked up): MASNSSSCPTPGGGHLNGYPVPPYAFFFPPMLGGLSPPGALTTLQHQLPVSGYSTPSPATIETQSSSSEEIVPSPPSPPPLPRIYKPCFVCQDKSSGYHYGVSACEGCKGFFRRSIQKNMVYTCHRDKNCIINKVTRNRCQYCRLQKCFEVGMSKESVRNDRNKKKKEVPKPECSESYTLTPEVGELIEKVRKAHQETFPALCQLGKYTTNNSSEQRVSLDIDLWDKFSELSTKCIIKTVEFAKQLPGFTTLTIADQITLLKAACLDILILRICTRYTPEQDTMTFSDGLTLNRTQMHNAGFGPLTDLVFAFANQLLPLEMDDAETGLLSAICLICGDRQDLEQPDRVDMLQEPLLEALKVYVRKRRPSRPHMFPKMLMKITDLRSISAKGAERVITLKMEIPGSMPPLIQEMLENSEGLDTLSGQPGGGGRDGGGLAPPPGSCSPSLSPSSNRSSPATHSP
Summary of the method: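 Read-out: DR5-driven reporter transcript measured by RT-PCR, 6-FAM primer extension, HpaI digest and capillary electrophoresis. Human HepG2 liver cells carry transiently transfected cis-element reporter constructs; dosing lasts 24 h. Gain or loss of signal fitted against DMSO baseline.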

[11] = target: Transcription factor E2F1 (Homo sapiens) (UniProt Q01094); assay: ATG_E2F_CIS: Attagene CIS-FACTORIAL HepG2 Assay for human E2F Transcription Factor 1 (AID 2282935); details: HepG2 Attagene cis-reporter, E2F reporter RNA transcripts; actives raise or lower the signal
Transcription factor E2F1 (Homo sapiens), sequence (Q01094 whole entry, looked up): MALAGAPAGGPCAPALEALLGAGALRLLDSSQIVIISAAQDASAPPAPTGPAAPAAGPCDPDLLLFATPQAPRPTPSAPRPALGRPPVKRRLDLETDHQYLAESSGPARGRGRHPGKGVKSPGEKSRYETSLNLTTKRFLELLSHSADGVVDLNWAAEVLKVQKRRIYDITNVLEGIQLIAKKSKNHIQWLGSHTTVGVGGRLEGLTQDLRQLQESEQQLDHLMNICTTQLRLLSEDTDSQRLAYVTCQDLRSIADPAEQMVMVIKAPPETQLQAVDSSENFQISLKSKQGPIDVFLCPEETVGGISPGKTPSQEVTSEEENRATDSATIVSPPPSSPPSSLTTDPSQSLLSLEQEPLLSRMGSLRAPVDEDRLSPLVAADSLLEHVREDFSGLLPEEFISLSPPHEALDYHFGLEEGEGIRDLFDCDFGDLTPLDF
Summary of the method: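 Transient MRTU transfection of HepG2; 24 h compound exposure; RNA → oligo(dT) RT → PCR → FAM label → HpaI cut → CE fluorescence. Gain/loss of signal fit against DMSO.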

[12] = ATG_M_61_CIS: Attagene CIS-FACTORIAL HepG2 Assay for M61 Transcription Factor (Internal Marker) (AID 2282937); details: HepG2 Attagene CIS-FACTORIAL M61 internal marker reporter; actives raise or lower the signal
Summary of the method: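 This endpoint serves as an internal background control within a multiplexed HepG2 cis-reporter panel. Cells are exposed for 24 h; reporter mRNA is amplified, fluorescently labelled and sized by capillary electrophoresis, with DMSO as negative control.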

[13] = ATG_EGR_CIS: Attagene CIS-FACTORIAL HepG2 Assay for human Early Growth Response 1 (EGR1) (AID 2282938); details: HepG2 Attagene CIS-FACTORIAL EGR reporter mRNA; actives raise or lower the signal
Summary of the method: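 HepG2, transient MRTU transfection (cis promoters), 24 h compound. RNA → RT (oligo-dT) → PCR → 6-FAM labelling → HpaI cut → CE fluorescence. Bidirectional fit, DMSO baseline.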

[14] = ATG_M_19_CIS: Attagene CIS-FACTORIAL HepG2 Assay for M19 Transcription Factor (Internal Marker) (AID 2282939); details: HepG2 Attagene CIS-FACTORIAL M19 internal marker reporter; actives raise or lower the signal
Summary of the method: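 HepG2, MRTU transient transfection, 24 h dosing. Total RNA → RT-PCR → 6-FAM primer extension → HpaI digest → CE fluorescence. Bidirectional curve fit, DMSO negative control.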

[15] = ATG_ERE_CIS: Attagene CIS-FACTORIAL HepG2 Assay for Estrogen Response Element (ERE) (AID 2282940); details: HepG2 ERE cis-reporter, Attagene RNA transcript; actives raise or lower the signal
Summary of the method: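 After a 24 h chemical treatment, RNA from reporter-transfected HepG2 cells is reverse-transcribed, PCR-amplified and fluorescently labelled. Fragments separated by capillary electrophoresis give reporter signal; DMSO serves as negative control.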

[16] = ATG_Ets_CIS: Attagene CIS-FACTORIAL HepG2 Assay for human Erythroblast Transformation Specific (ETS) (AID 2282941); details: HepG2 ETS cis-reporter transcription, actives raise or lower the signal
Summary of the method: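 Endogenous transcription factor activity read as reporter mRNA via RT-PCR and capillary electrophoresis, with gain or loss fitted bidirectionally against DMSO. Human HepG2 liver cells, transiently transfected CIS reporter constructs, 24 h exposure.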

[17] = target: Hepatocyte nuclear factor 3-beta (Homo sapiens) (UniProt Q9Y261); assay: ATG_FoxA2_CIS: Attagene CIS-FACTORIAL HepG2 Assay for human Forkhead box A2 (FOXA2) (AID 2282942); details: HepG2 cis-reporter transcription factor activity, 24 h; actives raise or lower the signal
Hepatocyte nuclear factor 3-beta (Homo sapiens), sequence (Q9Y261 whole entry, looked up): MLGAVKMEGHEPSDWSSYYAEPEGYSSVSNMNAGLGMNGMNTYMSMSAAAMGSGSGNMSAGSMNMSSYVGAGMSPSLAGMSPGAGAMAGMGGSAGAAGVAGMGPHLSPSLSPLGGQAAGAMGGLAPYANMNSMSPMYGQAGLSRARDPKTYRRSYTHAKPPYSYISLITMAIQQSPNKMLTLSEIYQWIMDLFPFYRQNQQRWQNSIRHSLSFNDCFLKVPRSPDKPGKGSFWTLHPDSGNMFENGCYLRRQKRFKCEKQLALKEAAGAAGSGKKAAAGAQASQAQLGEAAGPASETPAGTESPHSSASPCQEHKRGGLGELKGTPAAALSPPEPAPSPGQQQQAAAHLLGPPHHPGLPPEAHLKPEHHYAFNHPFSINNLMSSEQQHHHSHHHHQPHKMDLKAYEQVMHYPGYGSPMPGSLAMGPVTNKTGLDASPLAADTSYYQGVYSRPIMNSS
Summary of the method: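 Cells: HepG2, transient multiplex reporter transfection. Exposure 24 h. Detection: reporter-specific RT-PCR, fluorescent labelling, restriction digest, capillary electrophoresis. Analysis: bidirectional curve fit, DMSO as negative control.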

[18] = ATG_FoxO_CIS: Attagene CIS-FACTORIAL HepG2 Assay for human Forkhead box O (FoxO) (AID 2282943); details: HepG2 Attagene cis-reporter, FoxO element, mRNA; actives raise or lower the signal
Summary of the method: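 Read-out: fluorescence of 6-FAM-labelled reporter cDNA fragments resolved by capillary electrophoresis. Transiently transfected HepG2 cells were dosed for 24 h; activity fitted in both directions relative to DMSO controls.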

[19] = ATG_GATA_CIS: Attagene CIS-FACTORIAL HepG2 Assay for human GATA Binding Protein (AID 2282944); details: HepG2 GATA cis-element reporter, Attagene multiplex mRNA; actives raise or lower the signal
Summary of the method: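 Cells: HepG2, transiently transfected with cis-regulated reporter transcription units. Exposure: 24 h. Detection: RT-PCR plus capillary electrophoresis of FAM-labeled fragments. Analysis: bidirectional, DMSO as baseline.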

[20] = ATG_E_Box_CIS: Attagene CIS-FACTORIAL HepG2 Assay for human Enhancer Box (E-box) (AID 2282936); details: HepG2 E-box cis-reporter transcription, actives raise or lower the signal
Summary of the method: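 Transiently transfected HepG2, endogenous TF-driven reporters, 24 h dosing. Readout: RT-PCR plus capillary electrophoresis of fluorescent reporter fragments. Gain or loss of signal fitted bidirectionally against DMSO baseline.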

Measured: AC50

O=C=NCc1cccc(CN=C=O)c1
not listed: [20]
inactive: all other assays above

O=c1[nH]cccc1O
not listed: [17] | [20]
inactive: all other assays above

Brc1nc2ccccc2s1
active: [1] 0.0408 µM | [5] 100 µM | [7] 65.1 µM | [20] 100 µM
not listed: [6] | [17]
inactive: all other assays above

COCCC(=O)OC
not listed: [6]
inactive: all other assays above

Cc1cc(C)c(O)c(C(C)(C)C)c1
active: [4] 100 µM
not listed: [6] | [17]
inactive: all other assays above

C=C(C)C(=O)OCC(F)(F)C(F)(F)C(F)(F)C(F)F
not listed: [20]
inactive: all other assays above

NC(=O)C(F)(F)C(F)(F)C(F)(F)C(F)F
not listed: [15]
inactive: all other assays above
